A selection: hits, their analogues and other compounds. The true share with any hit is near 2.7%.
MPTP block: inhibitors of mitochondrial permeability transition pore; isolated mouse mitochondria, Ca2+ swelling absorbance, 30 min; inhibition, % at 10 µM; 360,000 compounds, 1.4% hits; AID 602449;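 active means inhibition of 50% or more, scaled per plate between neutral and stimulator controls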;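 further: 0% = DMSO wells given calcium and 100% = 1 mM EGTA wells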
SKN-1 inh: C. elegans SKN-1 inhibition; 360,000 compounds, 0.49% hits; AID 624304; inhibition, % at 21.8 µM; C. elegans VP596 Pgst-4::GFP/RFP ratio, acrylamide-induced, 24 h;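 active means interference check ratio from 0.5 to 1.5 plus GFP to RFP signal ratio inhibition reaching or exceeding a fixed threshold, cut at about 30% in these data, passing the limit was not always enough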
CendR NRP1 mod: modulators of CendR peptide binding to human neuropilin-1 | inhibition, % at 25 µM | AID 602438 | FAM-RPARPAR peptide binding to NRP-1, fluorescence polarization | O14786 | 360,000 compounds, 0.85% hits;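 active means inhibition or corrected inhibition above about 18%, plus a signal ratio from 0.5 to 1.5, limit read from the data, passing the limit was not always enough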
CFTR F508del cor: CFTR F508del correction in bronchial cells; 350,000 compounds, 0.36% hits; activity (quench increase), % at 7.58 µM; CFBE cells, YFP halide quenching; stimulated with forskolin plus potentiator P3; % fluorescence drop versus neutral controls;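 active means mean added fluorescence quench of at least 8% versus neutral control, with both replicates also reaching 8%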;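 further: cells transiently co-express mutant CFTR-F508del with the halide-sensitive YFP; corrector assay measuring rescue of mutant channel to the surface after 24 h compound exposure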
ATG4B inh: blocks human ATG4B protease cleavage of LC3 substrate | Q9Y4P1 | ATG4B cleavage of LC3-PLA2, NBD-HPC fluorescence, 1 h | inhibition, % at 8.33 µM | 340,000 compounds, 0.51% hits; in the data active means inhibition above about 40%
Target sequence (Q9Y4P1 whole entry, looked up): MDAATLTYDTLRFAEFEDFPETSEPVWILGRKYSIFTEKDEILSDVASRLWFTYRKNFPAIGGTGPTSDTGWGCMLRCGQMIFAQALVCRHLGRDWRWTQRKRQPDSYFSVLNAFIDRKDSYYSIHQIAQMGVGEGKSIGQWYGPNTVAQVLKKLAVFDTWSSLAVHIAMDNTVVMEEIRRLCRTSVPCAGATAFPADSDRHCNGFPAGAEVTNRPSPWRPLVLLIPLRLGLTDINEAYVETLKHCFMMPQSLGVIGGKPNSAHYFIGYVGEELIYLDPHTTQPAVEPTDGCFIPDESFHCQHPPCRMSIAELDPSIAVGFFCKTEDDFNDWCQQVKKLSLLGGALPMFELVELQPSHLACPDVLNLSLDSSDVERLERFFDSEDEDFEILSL
Rh123 counter: Rhodamine 123 counter-screen of mitochondrial pore hits; shares compounds with MPTP block; isolated mitochondria, membrane potential, Rhodamine 123 fluorescence; inhibition, % at 10 µM; 5,000 compounds, 78% hits; AID 624504; in the data active means inhibition above about 22%;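 further: 0% = DMSO vehicle and 100% = positive control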
The depositor's hits bear a star; ! = not active in a repeat.

`O=C(NCc1cccc(C(F)(F)F)c1)c1cccc(S(=O)(=O)NCc2ccccc2)c1` gave MPTP block 60.0*, SKN-1 inh 17.8, CendR NRP1 mod 2.6, ATG4B inh 24.5 and Rh123 counter 71.2*.
`CN(C)C(=O)c1cccc(-c2ccccc2[C@H]2[C@@H](CO)N(C(=O)C3CCCC3)[C@H]2C#N)c1` gave CFTR F508del cor 2.6.
For Cn1ncc2c(N3CCN(c4ccc(Cl)c(Cl)c4)CC3)ncnc21 the results were MPTP block 88.5*, SKN-1 inh 10.9, CendR NRP1 mod -2.6, CFTR F508del cor -0.4, ATG4B inh -0.5 and Rh123 counter 99.2*.
Screening CN(c1ccccc1)S(=O)(=O)c1cccc(NC(=O)c2ccncc2)c1 returned MPTP block 96.3*, SKN-1 inh 0.0, CendR NRP1 mod -2.0, CFTR F508del cor 0.1, ATG4B inh -13.2 and Rh123 counter 68.9*.
Screening NNC(=O)c1[nH]c2ccc(Br)cc2c1-c1ccccc1 returned MPTP block 0.1, SKN-1 inh 12.7, CendR NRP1 mod 11.6, CFTR F508del cor 7.7 and ATG4B inh -4.4.
Screening C[C@H]1CN([C@@H](C)CO)C(=O)c2c(c3ccccc3n2C)-c2ccccc2CO[C@H]1CN(C)Cc1ccccc1 returned CFTR F508del cor 0.8.
Screening Cn1c(SC(C(=O)Nc2ccc(F)cc2)c2ccccc2)nc2ccccc21 (stereo not given) returned MPTP block 63.5*, SKN-1 inh 6.1, CendR NRP1 mod -0.4, CFTR F508del cor 1.7, ATG4B inh -7.7 and Rh123 counter 65.7*.
`Cc1ccc(N/N=C(\C#N)C(N)=S)cc1C` gave MPTP block 66.6*, SKN-1 inh -3.7, CendR NRP1 mod 8.2, CFTR F508del cor -0.7, ATG4B inh -3.2 and Rh123 counter 88.7*.
`CCN1/C(=C/C=C/c2sc3ccccc3[n+]2CC)Sc2ccccc21` gave MPTP block 136.1*, SKN-1 inh 85.7, CendR NRP1 mod -65.0, ATG4B inh 23.7 and Rh123 counter 83.7*.
O=c1c2c(-c3ccccc3)csc2nc2c3ccccc3c(NCCN3CCOCC3)nn12 was read as MPTP block 58.4*, SKN-1 inh -0.3, CendR NRP1 mod 1.5, CFTR F508del cor 0.4, ATG4B inh -11.8 and Rh123 counter -17.0.
For CC1CCC(NC(=O)c2cc3ccccc3cc2O)CC1 (stereo not given) the results were MPTP block 86.8*, SKN-1 inh 4.5, CendR NRP1 mod -3.1, CFTR F508del cor 1.0, ATG4B inh -0.7 and Rh123 counter 94.1*.
For COc1ccc(C(=O)CSc2[nH]c(=O)cc(C(F)(F)F)c2C#N)cc1 the results were MPTP block 85.3*, SKN-1 inh -0.1, CendR NRP1 mod 0.3, CFTR F508del cor -1.8, ATG4B inh 35.0 and Rh123 counter 75.5*.
Screening CCOC1=C2[C@@H](CN(S(=O)(=O)c3ccccc3)[C@H]2c2ccccc2)[C@H]2C(=O)N(c3ccccc3)C(=O)[C@H]2C1 returned MPTP block 0.7, SKN-1 inh 28.6, CendR NRP1 mod -1.5 and CFTR F508del cor -0.1.
CC(C)CSC1=NSC2=NC(=O)/C(=C\c3ccccc3)C(=N)N12 was read as MPTP block 72.6*, SKN-1 inh -2.1, CendR NRP1 mod -6.4, CFTR F508del cor -0.9, ATG4B inh 1.9 and Rh123 counter 90.5*.
`Cc1cc(S(=O)(=O)NCc2ccncc2)c(C)cc1Br` gave MPTP block 59.6*, SKN-1 inh 4.2, CendR NRP1 mod 8.3, CFTR F508del cor -1.8, ATG4B inh 0.3 and Rh123 counter 88.4*.
CN(C)C(=O)C[C@H]1C[C@H]2c3cc(NS(=O)(=O)c4ccccc4)ccc3O[C@H]2[C@H](CO)O1 was read as CFTR F508del cor 1.6.
Screening O=C(N[C@@H]1CC[C@@H](CCNS(=O)(=O)c2ccc(F)cc2)O[C@@H]1CO)c1ccccn1 returned CFTR F508del cor -0.3.
For COC(=O)c1ccc(/C(O)=C(\C#N)c2nc3ccccc3s2)cc1 the results were MPTP block 73.7*, SKN-1 inh -6.1, CendR NRP1 mod -0.4, ATG4B inh 3.9 and Rh123 counter 53.5*.
For C[C@@H]1CCCCO[C@H](CN(C)C(=O)Nc2ccc(F)cc2)[C@H](C)CN([C@@H](C)CO)C(=O)c2cc(NS(=O)(=O)c3cn(C)cn3)ccc2O1 the results were CFTR F508del cor 1.9.
For Cc1ccc(NC(=O)C2CCN(S(=O)(=O)c3ccc4c(c3)NC(=O)C(C)S4)CC2)cc1Cl (stereo not given) the results were MPTP block 96.3*, SKN-1 inh 1.1, CendR NRP1 mod -7.0, CFTR F508del cor -0.5, ATG4B inh 2.7 and Rh123 counter 97.3*.
CC(C)C(=O)Nc1nnc(CSCc2ccccc2F)s1 was read as MPTP block 0.9, SKN-1 inh 11.5, CendR NRP1 mod 5.7 and ATG4B inh -10.1.
Screening C[C@H](CO)N1C[C@H](C)[C@@H](CN(C)C(=O)CN(C)C)Oc2ncc(C#CCC3CCCC3)cc2C1=O returned CFTR F508del cor 1.4.
`COc1ccccc1NC(=O)c1cc2cc(Br)ccc2cc1O` gave MPTP block 80.4*, SKN-1 inh 19.9, CendR NRP1 mod -17.3, CFTR F508del cor -1.5, ATG4B inh 1.9 and Rh123 counter 28.0*.
For C#CCOCCOCCOCCNc1nc(N2CCN(C(=O)CCCCCCCCCCNC(=O)Cn3cc(CCCCCN)nn3)CC2)nc(N2CCN(C(=O)CCCCCCCCCCNC(=O)[C@H]([C@@H](C)CC)n3cc(CCCCCN)nn3)CC2)n1 the results were MPTP block 162.6*, SKN-1 inh -11.2, CendR NRP1 mod -0.6, ATG4B inh 20.5 and Rh123 counter 101.0*.
For COc1cccc(NC(=O)N(C)C[C@H]2Oc3cc(-c4cccc(C(=O)N(C)C)c4)ccc3S(=O)(=O)N([C@H](C)CO)C[C@@H]2C)c1 the results were CFTR F508del cor -0.4.
C[C@H]1CN([C@@H](C)CO)C(=O)c2cc(C#CC(C)(C)O)cnc2O[C@@H]1CN(C)C(=O)C1CCCCC1 was read as CFTR F508del cor -3.6.
Cc1ccc(NC(=O)C(C)c2cccc(C(=O)c3ccccc3)c2)cc1O (stereo not given) was read as MPTP block 96.3*, SKN-1 inh -4.7, CendR NRP1 mod -13.1, ATG4B inh -2.2 and Rh123 counter 84.2*.
Cc1sc2ncnc(N3CCN(S(=O)(=O)c4ccc(C(C)(C)C)cc4)CC3)c2c1C was read as MPTP block 100.5*, SKN-1 inh -10.5, CendR NRP1 mod 3.3, CFTR F508del cor -3.9, ATG4B inh 0.5 and Rh123 counter 100.4*.
C[C@H]1c2cccc(O)c2C(O)=C2C(=O)[C@]3(O)C(O)=C(C(N)=O)C(=O)[C@@H](N(C)C)C3[C@@H](O)C21 (stereo not given in full) was read as MPTP block 86.3*, SKN-1 inh 10.7, CendR NRP1 mod -5.1, CFTR F508del cor -0.7, ATG4B inh 24.2 and Rh123 counter 3.9.

Assay outcomes as filed in PubChem BioAssay.
